# Values without a mark were called inactive. Results filed as inconclusive are left out. A call without a number means that no potency is given here. The source made the active and inactive calls. Unless noted, the call rests on the fitted dose curve; in most records, active means well fitted curve in the direction sought with a large enough effect; inconclusive means small, poorly fitted or top-dose-only effect, or another doubt; inactive means no such curve, though single readings can be large; an effect the other way counts as inactive or inconclusive.
# What was measured:
# [1] = target: Alpha-galactosidase (Coffea arabica) (UniProt Q42656); experiment: Counterscreen for Glucocerebrosidase Inhibitors: qHTS Assay for Coffee Bean alpha-Galactosidase at pH 4.5 (AID 957); further: series mostly up to about 77 µM
# How it was run: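 Fluorogenic read-out: 4-methylumbelliferone at Ex 365/Em 440 nm after NaOH/glycine stop (pH 10). Enzyme 2 nM, 4-MU-alpha-galactoside 80 uM, citrate buffer pH 4.5, 20 min RT; normalized to no-enzyme and enzyme controls.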
# [2] = Validation screen for inhibitors of Lassa infection (AID 463096; calls by dose curve; further: potency means the concentration at half of the fitted maximal effect)
# [3] = Inducers of the Endoplasmic Reticulum Stress Response (ERSR) in human glioma: Validation (AID 504836)
# How it was run: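 Stably transfected U87-MG glioma cells carrying a GRP78-based luciferase sensor; 16 h compound incubation. Luminescence end-point read 10 min after Bright-Glo addition at room temperature.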
# [4] = target: Alpha-galactosidase (Coffea arabica) (UniProt Q42656); experiment: Counterscreen for Glucocerebrosidase Inhibitors: qHTS Assay for Coffee Bean alpha-Galactosidase at pH 5.9 (AID 998)
# How it was run: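 Enzyme 2 nM + cpd (0.7 nM–77 uM titration) + 4-MU-alpha-Gal 80 uM, pH 5.9 citrate/Tween-20, RT 20 min, NaOH/glycine stop pH 10, fluor 365/440. Normalized to no-enzyme and full-activity controls; Hill-fit AC50.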
# [5] = target: Tyrosyl-DNA phosphodiesterase 1 (Homo sapiens) (UniProt Q9NUW8); experiment: Confirmation Assay for Inhibitors of Tyrosyl-DNA Phosphodiesterase (TDP1) (AID 489007); conditions: recombinant human TDP1 enzymatic activity, dose-response; further: potency means the concentration at half of the fitted maximal effect; nearly all actives have a fitted effect of over 40% in size
# How it was run: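 AlphaScreen read-out: streptavidin donor and anti-FITC acceptor beads (10 ug/ml) bind intact substrate, so Tdp1 removal of tyrosine-FITC lowers signal. Enzyme 1 nM, substrate 15 nM, 5 min reaction at room temperature after 15 min compound preincubation.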
# Chain of Alpha-galactosidase (Coffea arabica) (Q42656 whole entry, looked up): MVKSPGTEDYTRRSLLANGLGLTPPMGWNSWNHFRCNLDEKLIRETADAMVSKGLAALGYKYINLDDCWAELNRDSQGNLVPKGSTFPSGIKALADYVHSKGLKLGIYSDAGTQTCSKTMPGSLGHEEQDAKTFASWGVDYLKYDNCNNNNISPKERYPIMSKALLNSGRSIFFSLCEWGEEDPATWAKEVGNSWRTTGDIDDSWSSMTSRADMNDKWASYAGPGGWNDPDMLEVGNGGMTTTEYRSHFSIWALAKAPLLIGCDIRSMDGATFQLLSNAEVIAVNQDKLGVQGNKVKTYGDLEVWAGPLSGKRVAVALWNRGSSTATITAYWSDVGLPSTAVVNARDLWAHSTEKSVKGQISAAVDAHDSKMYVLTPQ
# Chain of Tyrosyl-DNA phosphodiesterase 1 (Homo sapiens) (Q9NUW8 whole entry, looked up): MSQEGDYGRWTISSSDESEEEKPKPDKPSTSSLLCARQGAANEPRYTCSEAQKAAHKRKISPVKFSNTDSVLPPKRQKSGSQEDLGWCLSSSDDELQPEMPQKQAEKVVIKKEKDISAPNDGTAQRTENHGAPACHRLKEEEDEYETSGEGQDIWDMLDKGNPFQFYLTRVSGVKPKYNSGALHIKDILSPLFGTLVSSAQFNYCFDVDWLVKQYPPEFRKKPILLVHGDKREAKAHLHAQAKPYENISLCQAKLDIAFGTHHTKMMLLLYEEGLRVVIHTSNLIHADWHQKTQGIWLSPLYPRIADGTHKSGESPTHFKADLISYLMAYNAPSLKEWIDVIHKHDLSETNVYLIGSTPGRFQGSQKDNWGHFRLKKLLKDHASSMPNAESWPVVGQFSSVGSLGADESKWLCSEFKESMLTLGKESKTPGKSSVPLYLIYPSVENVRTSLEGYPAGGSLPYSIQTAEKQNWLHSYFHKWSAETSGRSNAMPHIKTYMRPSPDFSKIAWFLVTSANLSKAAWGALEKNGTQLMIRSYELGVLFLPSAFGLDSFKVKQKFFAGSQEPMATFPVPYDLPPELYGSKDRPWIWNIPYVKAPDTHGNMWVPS
smiles,measurement,setting,value
COc1ccccc1NC(=O)Nc1nc(-c2cccnc2)nc2ccccc12,outcome,[1],inactive
same,Potency,[2],inactive
CNC(=O)[C@H]1O[C@@H](n2cnc3c(NCc4cccc(I)c4)ncnc32)[C@H](O)[C@H]1O,Potency,[2],inactive
Nc1ncnc2c1nc(Sc1ccc(Cl)cc1)n2[C@H]1O[C@@H]2COP(=O)(O)O[C@H]2[C@@H]1O,Potency,[2],inactive
CNC(=O)[C@H]1O[C@@H](n2cnc3c(NCc4ccc(N)cc4)ncnc32)[C@H](O)[C@H]1O,Potency,[2],inactive
CN1C2CC(OC(=O)C(CO)c3ccccc3)CC1C1OC12 (centres undefined),Potency,[2],inactive
C[C@]12CCC(=O)C=C1CC[C@@H]1C2[C@@H](O)C[C@@]2(C)[C@H]1CC[C@]2(O)C(=O)CO (some centres undefined),Potency,[2],inactive
[N-]=[N+]=Nc1ccc(C(=O)CSC[C@H](NC(=O)CC[C@H](N)C(=O)O)C(=O)NCC(=O)O)cc1,Potency,[2],inactive
same,outcome,[3],inactive
Nc1ncnc2c1ncn2[C@@H]1O[C@H](C(=O)NC2CC2)[C@H](O)[C@H]1O,Potency,[2],inactive
O=C(NCCNCC(O)COc1ccc(O)cc1)N1CCOCC1 (centres undefined),Potency,[2],inactive
Nc1nc2c(nc(Br)n2C2O[C@H]3COP(=O)(O)O[C@@H]3C2O)c(=O)[nH]1 (some centres undefined),Potency,[2],inactive
O=C1C(SCCO)=C(SCCO)C(=O)c2ccccc21,outcome,[1],inactive
same,outcome,[4],inactive
same,Potency,[2],5.01 µM (active)
same,outcome,[3],inactive
COc1ccccc1CNCCCCCCNCCCCCCCCNCCCCCCNCc1ccccc1OC,outcome,[1],inactive
same,outcome,[4],inactive
same,Potency,[2],inactive
same,outcome,[3],inactive
CN(C)C1C(=O)C(C(N)=O)=C(O)[C@@]2(O)C(=O)C3=C(O)c4c(O)ccc(Cl)c4[C@@H](O)C3C[C@@H]12 (some centres undefined),Potency,[2],inactive
COc1ccc2c(c1OC)C(=O)OC2C1c2c(cc3c(c2OC)OCO3)CCN1C (centres undefined),Potency,[2],inactive
CC[C@H](C)C(=O)O[C@H]1CCC=C2C=C[C@H](C)[C@H](CC[C@@H]3C[C@H](O)CC(=O)O3)C21 (some centres undefined),Potency,[2],inactive
Nc1ncnc2c1ncn2[C@@H]1O[C@H](CO)[C@H](O)[C@H]1O,Potency,[2],inactive
CN(C)CCCO[C@H]1C([C@H](O)CO)O[C@@H]2OC(C)(C)O[C@@H]21 (some centres undefined),Potency,[2],inactive
Nc1nc(Cl)nc2c1ncn2[C@@H]1O[C@H](CO)[C@H](O)[C@H]1O,Potency,[2],inactive
C1CCC(N=C(NC23CC4CC(CC(C4)C2)C3)N2CCOCC2)CC1,outcome,[1],inactive
same,outcome,[4],inactive
same,Potency,[2],inactive
same,outcome,[3],inactive
Nc1ncnc2c1ncn2[C@@H]1O[C@H](COP(=O)(O)OP(=O)(O)OP(=O)(O)OP(=O)(O)OC[C@@H]2O[C@H](n3cnc4c(N)ncnc43)[C@@H](O)[C@@H]2O)[C@H](O)[C@H]1O,Potency,[2],inactive
CC1(C)C(=O)N(CCN2CCC(C(=O)c3ccc(F)cc3)CC2)c2ccccc21,outcome,[1],inactive
same,outcome,[4],inactive
same,Potency,[2],inactive
same,outcome,[3],inactive
CC(=O)O[C@]1(C(C)=O)CC[C@H]2C3C=C(Cl)C4=CC(=O)[C@@H]5C[C@H]5[C@]4(C)C3CC[C@@]21C (some centres undefined),Potency,[2],inactive
CC(N)=NCc1cccc(CN)c1,outcome,[4],inactive
same,Potency,[2],inactive
N=C(N)SCCc1cccc(CCSC(=N)N)c1,outcome,[1],inactive
same,outcome,[4],inactive
same,Potency,[2],inactive
CN(C)c1ccc(/C=C2/C(=O)NC(=O)N(Cc3ccco3)C2=O)cc1,Potency,[5],100 µM (active)
O=c1c2ccccc2nc(/C=C/c2cccnc2)n1Cc1ccccc1,Potency,[5],14.1 µM (active)
CCCNC[C@H](O)COc1ccccc1C(=O)CCc1ccccc1,outcome,[1],inactive
same,outcome,[4],inactive
same,Potency,[2],inactive
COC(=O)c1c(-c2cc(OC)c(OC)c(OC)c2)c2ccc(OCc3ccccn3)cc2c(=O)n1-c1ccc(N)cc1,outcome,[1],inactive
same,Potency,[2],inactive
N#Cc1c(-c2ccccc2)no[n+]1[O-],outcome,[1],inactive
same,outcome,[4],inactive
same,Potency,[2],10 µM (active)
CCOc1ccc2nc(N=Nc3c(O)[nH]c(=O)[nH]c3=O)sc2c1,Potency,[5],100 µM (active)
O=C(Cc1ccc(Cl)c(Cl)c1)OCCN1CCCC1,outcome,[4],inactive
same,Potency,[2],inactive
NCCC(=O)NCCc1cnc[nH]1,outcome,[1],inactive
same,outcome,[4],inactive
same,Potency,[2],inactive
Cn1cnc2c(NC3CCCC3)ncnc21,outcome,[1],inactive
same,outcome,[4],inactive
same,Potency,[2],inactive
CC(C)C[C@H](N)CSSC[C@@H](N)CC(C)C,outcome,[1],inactive
same,outcome,[4],inactive
same,Potency,[2],inactive
CC(=O)NCCc1ccc(O)c(O)c1,outcome,[1],inactive
same,outcome,[4],inactive
same,Potency,[2],inactive
NC(=NCCC[C@H](N)C(=O)O)NO,outcome,[1],inactive
same,outcome,[4],inactive
same,Potency,[2],inactive
COc1ccc2c(c1)c(CC(=O)N1CCOCC1)c(C)n2C(=O)c1ccc(Cl)cc1,outcome,[1],inactive
same,outcome,[4],inactive
same,Potency,[2],inactive
O=C(Nc1cc(C(=O)Nc2ccc(S(=O)(=O)O)cc2S(=O)(=O)O)cc(C(=O)Nc2ccc(S(=O)(=O)O)cc2S(=O)(=O)O)c1)Nc1cc(C(=O)Nc2ccc(S(=O)(=O)O)cc2S(=O)(=O)O)cc(C(=O)Nc2ccc(S(=O)(=O)O)cc2S(=O)(=O)O)c1,outcome,[1],inactive
same,outcome,[4],inactive
same,Potency,[2],inactive
Cc1cc(N)c2ccccc2[n+]1CCCCCCCCCCCCCC[n+]1c(C)cc(N)c2ccccc21,outcome,[1],inactive
same,outcome,[4],inactive
same,Potency,[2],7.08 µM (active)
CCSC(N)=Nc1ccc(C(F)(F)F)cc1,outcome,[1],inactive
same,outcome,[4],inactive
same,Potency,[2],inactive
CCCn1c(=O)c2[nH]c(-c3ccc(OCC(=O)Nc4ccc(C#N)cc4)cc3)nc2n(CCC)c1=O,outcome,[1],inactive
same,outcome,[4],inactive
same,Potency,[2],inactive
CCc1nnc(NC(=O)CSc2ccc(-c3ccco3)nn2)s1,Potency,[5],15.8 µM (active)
CCCCN1CCC(COC(=O)c2cc(Cl)c(N)c3c2OCCO3)CC1,outcome,[1],inactive
same,outcome,[4],inactive
same,Potency,[2],inactive
CN(C)CCCCSC(=N)N,outcome,[1],inactive
same,outcome,[4],inactive
same,Potency,[2],inactive
O=C1NC(=O)N(c2ccc3c(c2)OCO3)C(=O)/C1=C\c1ccc(-c2ccccc2C(=O)O)o1,Potency,[5],3.16 µM (active)
NCCNS(=O)(=O)c1cccc2cnccc12,outcome,[1],inactive
same,outcome,[4],inactive
same,Potency,[2],inactive
COc1ccc2c(c1)c(CC(=O)O)c(C)n2Cc1ccc(F)cc1,outcome,[1],inactive
same,outcome,[4],inactive
same,Potency,[2],inactive
CCCC(=O)NCCc1c2n(c3ccc(OC)cc13)Cc1ccccc1-2,outcome,[4],inactive
same,Potency,[2],inactive
C[C@H](CCC(=O)O)[C@H]1CC[C@@H]2[C@H]3CC[C@H]4C[C@H](O)CC[C@]4(C)[C@@H]3CC[C@@]21C,Potency,[5],100 µM (active)
Cc1cc(C)c(NC(=O)C[C@H](CC(=O)O)c2cccc3ccccc23)c(C(=O)N2CCC3(CCCC3)CC2)c1,outcome,[1],inactive
same,outcome,[4],inactive
same,Potency,[2],inactive
NCCCCCCNS(=O)(=O)c1cccc2c(Cl)cccc12,outcome,[1],inactive
same,outcome,[4],inactive
same,Potency,[2],inactive
CCn1c(=O)c2[nH]c(-c3ccccc3)nc2n(CC)c1=O,outcome,[4],inactive
same,Potency,[2],inactive
O=S(=O)(O)C1CCNCC1,outcome,[1],inactive
same,outcome,[4],inactive
same,Potency,[2],inactive
CC(C)(O/N=C(\C(=O)N[C@@H]1C(=O)N2C(C(=O)[O-])=C(C[n+]3ccccc3)CS[C@@H]12)c1csc(N)n1)C(=O)O,Potency,[5],15.8 µM (active)
C[N+](C)(C)CCC(=O)c1cccc2ccccc12,outcome,[1],inactive
same,outcome,[4],inactive
same,Potency,[2],10 µM (active)
O=C(O)c1cc(=O)c2ccc(Cl)cc2[nH]1,outcome,[4],inactive
same,Potency,[2],inactive
COc1[nH]c2ccc(F)cc2c1C(=O)OCC1CCN(CCNS(C)(=O)=O)CC1,outcome,[1],inactive
same,outcome,[4],inactive
same,Potency,[2],inactive
Cc1cccc(C)c1NC(=O)C[N+](C)(C)C,outcome,[1],inactive
same,outcome,[4],inactive
same,Potency,[2],inactive
NCCNC(=O)c1ccc(Cl)cc1,outcome,[1],inactive
same,outcome,[4],inactive
same,Potency,[2],inactive
Oc1cc(O)c2c(c1)OC(c1cc(O)c(O)c(O)c1)C(O)C2 (centres undefined),Potency,[5],5.01 µM (active)
CC(=O)Nc1ccc(N=Cc2c(O)n(Cc3ccco3)c(=O)[nH]c2=O)cc1,Potency,[5],22.4 µM (active)
